Most compounds without a hit are left out; they make up all but 7% or so of the library.
ADAM17 inh – ADAM17 inhibitors, primary screen, biochemical, QFRET. Disintegrin and metalloproteinase domain-containing protein 17 (Homo sapiens), P78536. recombinant ADAM17, EDANS/DABCYL FRET peptide cleavage. inhibition, % at 6.95 µM. actives 0.83% (n = 370,000). AID 720648, 2013;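 active = inhibition above the mean of compounds lying between control limits plus 3 SD, set per campaign, cut at about 8.5% in these data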;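 note: 0% = DMSO-only wells as the low control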
rCAG binder – binders of r(CAG) RNA repeats, primary screen, biochemical, fluorescence; AID 651821, 2012; r(CAG) RNA repeat, TO-PRO-1 dye displacement fluorescence; inhibition, % at 3 µM; actives 1.3% (n = 370,000);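 active = inhibition above the plate cutoff, the mean of all test compounds on that plate plus 3 SD, cut at about 35% in these data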;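 note: 0% = DMSO alone and 100% = 100 µM mitoxantrone as full dye displacement; higher means more dye released from RNA so lower well fluorescence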
proKLK7 act – proKLK7 zymogen activators, primary screen, biochemical, fluorescence intensity; Kallikrein-7 (Homo sapiens), P49862; purified proKLK7, EDANS-DABCYL substrate fluorescence; 100% is mature enzyme control, 0% vehicle; activation, % at 7 µM; actives 0.9% (n = 370,000); AID 652039, 2013;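 active = activation above the mean of all tested compounds plus 3 SD, computed per campaign excluding outliers beyond control limits, cut at about 13% in these data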
Target sequence (P49862 whole entry, looked up): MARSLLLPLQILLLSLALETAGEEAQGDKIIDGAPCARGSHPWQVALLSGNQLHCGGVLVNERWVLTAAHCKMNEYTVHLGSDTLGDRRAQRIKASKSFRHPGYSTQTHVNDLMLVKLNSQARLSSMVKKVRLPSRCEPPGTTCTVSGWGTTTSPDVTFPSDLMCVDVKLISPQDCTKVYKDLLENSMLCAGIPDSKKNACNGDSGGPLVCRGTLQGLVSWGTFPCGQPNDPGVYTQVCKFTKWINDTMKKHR
ADAM10 inh – human ADAM10 inhibitors, primary screen, biochemical, QFRET, HTS. Disintegrin and metalloproteinase domain-containing protein 10 (Homo sapiens), O14672. recombinant ADAM10, EDANS/DABCYL FRET peptide cleavage, 3 h. inhibition, % at 7 µM. actives 0.62% (n = 370,000);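 active = inhibition above a per-campaign cutoff equal to the mean of compounds falling between control-based bounds plus 3 SD, cut at about 20% in these data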;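 note: 0% = DMSO wells while the 100% control is not disclosed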
GRIN3A LBD mod – binders of NR3A ligand-binding domain, primary screen, biophysical, differential scanning fluorimetry, uHTS; Tm shift relative to glycine control, % at 25 µM; Glutamate receptor ionotropic, NMDA 3A (GRIN3A) ligand-binding domain; NR3A LBD differential scanning fluorimetry, Tm shift; 0% = protein alone, 100% = glycine-bound protein; actives 2.5% (n = 340,000);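 active = melting temperature shift of at least 10% of the positive control shift, at one fixed dose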
AHR act – AHR activators, primary screen, cell-based, luminescence, luciferase reporter, human; AID 2796, 2010; actives 2.5% (n = 320,000); activation, % at 5 µM; AHR-responsive luciferase reporter cells; Aryl hydrocarbon receptor (Homo sapiens), P35869; in the data active = activation above about 47%;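 note: 0% = vehicle wells and 100% = reference agonist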
ADAM10 confirm – human ADAM10 inhibitors, confirmation, biochemical, QFRET, triplicate | shares compounds with ADAM10 inh | ADAM10 QFRET peptide cleavage, EDANS fluorescence | inhibition, % at 6.95 µM | actives 1% (n = 2,100) | AID 743208, 2013;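 active = inhibition above about 20% chosen separately for each screening run, limit read from the data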;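 note: 0% = DMSO wells and 100% = marimastat wells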
ADAM17 counter – ADAM17 inhibitors, counter-screen for ADAM10 exosite inhibitor project, biochemical, QFRET, high throughput; shares compounds with ADAM10 inh; ADAM17 QFRET peptide cleavage, EDANS fluorescence; inhibition, % at 6.95 µM; actives 0.5% (n = 2,100); AID 743214, 2013;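 active = mean triplicate inhibition above the solvent-only control wells' mean plus 3 SD, cut at about 12% in these data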;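 note: 0% = DMSO wells and 100% = marimastat wells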
* hit, by the source's call; / = not tested or not shown.

SMILES | ADAM17 inh | rCAG binder | proKLK7 act | ADAM10 inh | GRIN3A LBD mod | AHR act | ADAM10 confirm | ADAM17 counter
Cc1ccc(C)c(OCc2cc(C(=O)NC(c3ccccn3)C(F)(F)F)no2)c1 (centres undefined) | 6 | -4 | -1 | 21* | 2 | 9 | 4 | 2
O=C(Nc1ccc(-c2n[nH]c(=S)o2)cc1)c1ccccc1 | 0 | 8 | 0 | 3 | 3 | 0 | / | /
O=C(C1=C[C@H](c2csc3ccccc23)C[C@H](OCc2ccc(CO)cc2)O1)N1CCOCC1 | -1 | -4 | 1 | 89* | -4 | 4 | 1 | 0
C=CCN1C(=O)[C@@H](CC(=O)NCc2ccc(C)o2)[C@]2(C(=O)OCC)CCCCC/C=C/12 | 2 | 3 | 0 | 1 | / | / | / | /
C[C@H]1CN([C@@H](C)CO)C(=O)Cc2cc(NC(=O)CCC(F)(F)F)ccc2O[C@H]1CN(C)Cc1ccc(-c2ccccc2)cc1 | 8 | 2 | 0 | 29* | -4 | 1 | 7 | 2
CCOC(=O)N1CCN(CCC(=O)Nc2ccc(OC)cc2)CC1 | -1 | -3 | 0 | 71* | 0 | 1 | 1 | 0
CNC(=O)Nc1ccc(Cl)cc1 | 1 | 4 | -1 | 5 | -2 | 9 | / | /
CCn1c(O)c(C=Nc2ccccc2)sc1=O | -5 | -1 | 0 | -14 | -1 | 5 | / | /
Oc1ccccc1CN(Cc1ccco1)CC(O)COCc1ccc(Cl)cc1 (centres undefined) | 9 | 3 | -1 | 23* | -6 | -1 | 3 | 1
Cc1ccc(NC(=O)CNc2ccc(Cl)c(Cl)c2)cc1S(=O)(=O)N(C)C | 8 | 11 | 1 | 23* | 19* | -2 | 5 | 2
CN(c1ccccc1)S(=O)(=O)c1nnc(NC(=O)c2ccco2)s1 | 1 | 15 | 0 | 48* | -1 | 1 | 4 | 1
C/C(=N\NC(N)=S)c1ccc2c(c1)OCCO2 | -3 | -3 | 0 | -11 | 1 | 9 | / | /
Cc1nc(-c2cccc(NS(=O)(=O)c3ccc4ccccc4c3)c2)cs1 | 8 | 20 | 0 | 26* | 10* | -2 | 8 | 2
CCC(CO)Oc1cc(NCc2ccc(Cl)cc2Cl)c2ncn(C(C)C)c2c1 (centres undefined) | 7 | -4 | 0 | 22* | -21 | 1 | 5 | 0
COc1ccc(-c2nc(N)ncc2-c2ccccc2OC)c(O)c1 | -1 | -5 | 0 | -2 | 2 | 5 | / | /
O=C1CCC[C@H]2C[C@H](NCc3ccc(F)cc3)CC[C@]23CCCN13 | -4 | / | / | -8 | / | / | / | /
Cc1sc2ncnc(N3CCC(C(=O)NNC(=O)COc4ccccc4Cl)CC3)c2c1C | 0 | 4 | 0 | 26* | -5 | 4 | 3 | 2
Cc1cc(C)c2sc(N(CCCN(C)C)C(=O)c3ccc(S(=O)(=O)N4CCc5ccccc5C4)cc3)nc2c1 | / | / | / | / | / | 10 | / | /
COC(=O)[C@]12C[C@H](CC(=O)NCc3cccs3)C(=O)N(Cc3cccc4ccccc34)C1=C[C@H](C1CCCC1)O[C@@H]2C | 4 | 10 | 0 | 21* | / | / | 9 | 3
COc1ccc(C)cc1NC(=O)c1nn(C)c(C(=O)Nc2cc(C)ccc2OC)c1[N+](=O)[O-] | -3 | 4 | 0 | -4 | -8 | 2 | / | /
Cc1ccc(S(=O)(=O)NC2c3cccc4cccc(c34)C2Sc2nc(C)cc(C)n2)cc1 (centres undefined) | 7 | 7 | -1 | 20* | -1 | 21 | 8 | 2
CC(C)OP(=O)(O)C(C)NC(=O)OCc1ccccc1 (centres undefined) | -3 | 0 | 0 | -1 | / | / | / | /
OC(c1ccc(F)c(F)c1)c1nc(-c2ccc(Cl)cc2)cs1 (centres undefined) | 7 | 3 | 0 | 20* | / | / | 4 | 1
COc1cccc(NC(=O)C2(C)CCN2C(=O)Cc2ccc(-c3ccccc3)cc2)c1 (centres undefined) | 8 | 6 | 0 | 25* | / | / | 6 | 2
Cc1cc(C)c(S(=O)(=O)N2CCN(C(=O)CCn3nc(C)c(C)c3C)CC2)c(C)c1 | 2 | -1 | 0 | 4 | 0 | 1 | / | /
SMILES | ADAM17 inh | rCAG binder | proKLK7 act | ADAM10 inh | GRIN3A LBD mod | AHR act | ADAM10 confirm | ADAM17 counter
Cn1cccc1-c1nc2ccccc2[nH]1 | -6 | -2 | 1 | -11 | 3 | 3 | / | /
COc1cccc(-c2cc(C(=O)N3CC4(C)CC3CC(C)(C)C4)no2)c1 (centres undefined) | -6 | -1 | 1 | 3 | 4 | -1 | / | /
O=C(NC1CCCCC1)c1nc(-c2c(F)cccc2F)oc1-c1ccccc1 | -5 | 2 | 0 | -12 | / | / | / | /
Nc1ccn([C@@H]2O[C@H](C(=O)N3CCN(CCO)CC3)[C@@H](O)[C@H]2O)c(=O)n1 | -2 | 3 | 0 | 1 | / | / | / | /
CCCCn1c(N)c(N(CCC(C)C)C(=O)c2ccc(N3CCCC3=O)cc2)c(=O)[nH]c1=O | -3 | -3 | 0 | 63* | 0 | -2 | 4 | 3
CCNc1nc(SCCOc2ccc(C)cc2)nc(N(C)C)n1 | -4 | -3 | 0 | -3 | 5 | -5 | / | /
COc1ccc(O)c(/C=N/Nc2nc3ccccc3[nH]2)c1 | -9 | 6 | -1 | -10 | -2 | 24 | / | /
CCCCCCCCN1C(=O)[C@@H](CC(=O)NCc2ccc(OC)c(OC)c2)C[C@@]2(C(=O)OC)C1=C[C@H](C(C)C)O[C@@H]2C1CC1 | 6 | 7 | 1 | 22* | / | / | 12 | 3
Cn1ncc(C(=O)Nc2ccc(Cl)cc2)c1C(F)(F)F | -3 | -2 | 0 | -7 | 5 | 6 | / | /
